This is a sample that favours compounds with a hit; in the whole collection about 1.1% have one here.
ASM inhibitor: inhibitors of human secretory acid sphingomyelinase; P17405; placental ASM, HMU-PC fluorogenic substrate, 60 min; Potency, µM (top dose mostly 57.5 µM), most hits filed as inhibitors; actives 0.006% (n = 340,000); AID 504937
Target sequence (P17405 47-631 limits assumed): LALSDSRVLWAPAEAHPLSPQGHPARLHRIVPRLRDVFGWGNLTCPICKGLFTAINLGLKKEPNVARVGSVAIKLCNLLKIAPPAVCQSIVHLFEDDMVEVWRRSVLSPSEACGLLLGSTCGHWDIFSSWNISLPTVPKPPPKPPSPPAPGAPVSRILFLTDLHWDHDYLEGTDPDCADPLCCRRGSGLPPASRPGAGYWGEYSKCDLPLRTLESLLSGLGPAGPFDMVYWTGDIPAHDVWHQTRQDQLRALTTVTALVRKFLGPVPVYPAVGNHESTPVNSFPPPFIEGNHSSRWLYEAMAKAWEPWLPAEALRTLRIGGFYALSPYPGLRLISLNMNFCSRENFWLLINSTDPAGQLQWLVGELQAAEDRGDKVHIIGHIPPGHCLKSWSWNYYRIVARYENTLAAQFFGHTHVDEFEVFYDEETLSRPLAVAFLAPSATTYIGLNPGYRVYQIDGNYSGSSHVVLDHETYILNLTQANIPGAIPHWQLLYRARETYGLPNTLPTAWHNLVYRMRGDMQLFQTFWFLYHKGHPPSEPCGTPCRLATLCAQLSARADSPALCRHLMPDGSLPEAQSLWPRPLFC
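Steps: dispense placental human ASM, pin compound, wait 10 min at room temperature, add HMU-PC0 substrate at 9 uM final, incubate 60 min at 37 °C, add stop solution raising pH to 10, read fluorescence.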
RXFP1 agonist: RXFP1 (human) receptor agonism; HEK293T-RXFP1 cAMP TR-FRET, 30 min; response scale: percent of porcine relaxin response, buffer zero; actives 0.3% (n = 370,000); Potency, µM (titrated, usually from 57.5 µM), usual class: activators; Q9HBX9; note: nearly all actives have a fitted effect of over 60% in size
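Agonist response is measured as cAMP accumulation in an RXFP1-transfected HEK293T line under PDE4 inhibition. Values are scaled between buffer-only and 29 nM porcine relaxin, and EC50s come from standard Hill equation fits.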
gsp agonist: gsp mutant agonism | gsp mutant cells, cAMP HTRF, 30 min | Potency, µM (highest dose often 76.9 µM), usual class: activators | actives 0.13% (n = 340,000) | AID 624287; active = well fitted activation curve with a large enough effect; inconclusive = small, poorly fitted or top-dose-only effect, or another doubt; inactive = no such curve, though single readings can be large or run the other way; cell line not stated here;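 note: phosphodiesterase inhibitor Ro 20-1724 added with compounds to block cAMP breakdown; nearly all actives have a fitted effect of over 60% in size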
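Cells stably selected in G418 were plated at 2000/well, grown 16-24 hr, then given compounds in DMSO with the PDE inhibitor […] (300 uM solution added) for 30 min at 37C; cAMP was read by HTRF.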
Integrin act MD: activates integrin-mediated alleviation for muscular dystrophy | alpha7betagal myoblasts, beta-gal FDG fluorescence, 48 h | actives 0.064% (n = 350,000) | Potency, µM (titrated, usually from 38.3 µM), usual class: activators; note: nearly all actives have a fitted effect of over 60% in size
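Alpha7betagal+/- myoblasts (passage 13) were plated 16-24 hr, then exposed to compounds (1:260 dilution of DMSO stock) for 48 hours at 37C. After MPER lysis, β-galactosidase reporter activity was read as FDG fluorescence (ex 480/em 540) after 30 minutes.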
RXFP1 antagonist: blocks the human relaxin receptor RXFP1; activity change, negative = inhibition, % at 57.5 µM; actives 0.59% (n = 350,000); Q9HBX9; HEK293-RXFP1, relaxin-stimulated cAMP HTRF, 30 min; hits give low values; AID 1259400;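 active = activity change of -60% or lower, but not beyond a set lower limit; inconclusive = change between -60% and -40%, or beyond the set limit; inactive = change above -40%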
gsp antagonist: antagonizes gsp, the McCune-Albright syndrome mutation; actives 0.4% (n = 340,000); Potency, µM (highest dose often 76.9 µM), actives largely listed as inhibitors; gsp-mutant cells, cAMP HTRF, 30 min; AID 624288; calls by dose curve; cell line not stated here;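 note: intracellular cAMP measured with PDE inhibitor Ro 20-1724 present during compound exposure; nearly all actives have a fitted effect of over 65% in size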
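Measurement of cellular cAMP by homogeneous time-resolved fluorescence following a 30 min compound exposure at 37C. The PDE inhibitor […] was present throughout; the assay buffer was DPBS with 0.05% BSA and 0.005% Tween 20.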
Each line names hits and unclear results; the compound was inactive in the other large screens. Unless noted, calls come from the whole dose curve; as a rule, active = well fitted curve in the direction sought with a large enough effect; inconclusive = small, poorly fitted or top-dose-only effect, or another doubt; inactive = no such curve, though single readings can be large; an effect the other way counts as inactive or inconclusive.

COc1ccc(-c2noc(N3CCC(C(=O)N4CCN(c5cccc(OC)c5)CC4)CC3)n2)cc1	none (no result: ASM inhibitor, gsp agonist, Integrin act MD, gsp antagonist)
CCc1ccc(Sc2cc(C(=O)NCCN3CCOCC3)c3ccccc3n2)cc1	Integrin act MD 11.2µM
O=C(COC(=O)c1ccc2ccccc2c1)Nc1ncc(C(F)(F)F)cc1Cl	none
O=C(NCc1ccncc1)c1ccc(Cl)c(S(=O)(=O)N2CCCCC2)c1	none
COc1ccc(N/N=C(/C#N)S(=O)(=O)c2nsc(C)c2C#N)cc1	none
COc1ccccc1C1(O)CCN(CC(=O)Nc2nc(-c3ccccc3)cs2)CC1	RXFP1 antagonist -76
CC(NC(=O)/C(C#N)=C/c1ccc(Cl)c([N+](=O)[O-])c1)c1ccccc1 (centres undefined)	RXFP1 antagonist -104
Cc1ccc(-c2nnc3ccc(SCC(=O)Nc4cc(C)on4)nn23)cc1	none
O=C1N/C(=N/N=C/c2ccco2)SC1Cc1ccccc1 (centres undefined)	none
CC(C)C(OC(=O)CCCC(=O)Nc1nccs1)C(=O)NC1CCCCC1 (centres undefined)	none
O=C(CSc1ccc2nnc(-c3ccncc3)n2n1)Nc1ccc2c(c1)OCO2	gsp agonist 16µM (no result: RXFP1 antagonist)
CCN(CC)S(=O)(=O)c1ccc2c(c1)N(CC(=O)N1CCN(c3ccc(Cl)cc3)CC1)C(=O)CO2	none (no result: ASM inhibitor, gsp agonist, Integrin act MD, gsp antagonist)
CCOc1cc(CNCCCN2CCOCC2)cc(Br)c1OCc1ccccc1Cl	RXFP1 antagonist -92
Cc1ccc(-c2csc(/C=C3/SC(C)C(=O)N3CC(=O)Nc3ccccc3F)n2)cc1 (centres undefined)	RXFP1 antagonist -83.7 (no result: RXFP1 agonist)
N#C/C(=C(/O)c1ccccc1F)c1nc2cc(C(F)(F)F)ccc2s1	gsp antagonist inconclusive
CCCCN(CCO)c1ncnc2sc(-c3ccccc3)cc12	Integrin act MD inconclusive, RXFP1 antagonist -65
Cc1ccc(CNC(=O)CCc2nnc3ccc(NCCCN4CCCC4=O)nn23)cc1	RXFP1 agonist inconclusive
O=C1C(Cl)=C(Nc2ccccc2)C(=O)c2ccccc21	none (no result: RXFP1 antagonist)
O=C(CCc1ccccc1)N(Cc1cccnc1)c1nc2c(F)cc(F)cc2s1	RXFP1 antagonist -86 (no result: ASM inhibitor, gsp agonist, Integrin act MD, gsp antagonist)
Cc1ccc(-c2nc(NCc3cccnc3)c3ccccc3n2)cc1	gsp antagonist 35µM
CCOC(=O)c1c(NC(=O)CSc2n[nH]c(-c3ccco3)n2)sc(C)c1C	RXFP1 antagonist -75
O=C(O)c1cccc(NC2=C(Cl)C(=O)c3ccccc3C2=O)c1	gsp agonist inconclusive, gsp antagonist 50.1µM
COc1cccc(/C=N/Nc2ncnc(Cl)c2N)c1O	none
CCCCS(=O)(=O)N[C@@H](Cc1ccc(OCCCCC2CCNCC2)cc1)C(=O)O	none (no result: ASM inhibitor, RXFP1 agonist, gsp agonist, Integrin act MD, gsp antagonist)
Cc1ccccc1-c1noc(-c2cccnc2N2CCN(c3ccccc3)CC2)n1	none (no result: ASM inhibitor, gsp agonist, Integrin act MD, RXFP1 antagonist, gsp antagonist)
CCOc1cc(CNCCO)cc(Br)c1OCc1ccccc1Cl	RXFP1 antagonist -74
COC(=O)c1ccccc1-c1ccc(/C=N/Nc2nc(N3CCCC3)nc(N3CCCC3)n2)o1	RXFP1 antagonist inconclusive, gsp antagonist 25µM
O=C(Nc1nc2ccsc2c(=O)s1)c1ccc(Cl)cc1	RXFP1 agonist 13µM, gsp agonist inconclusive, Integrin act MD inconclusive
O=C(C=Cc1ccccn1)c1ccccc1	RXFP1 antagonist -65 (no result: RXFP1 agonist)
Cc1ccccc1OCc1nnc(SCc2cc(=O)c3ccc(C)c(C)c3[nH]2)n1C	none (no result: ASM inhibitor, gsp agonist, Integrin act MD, gsp antagonist)
O=C(CSCC(=O)N1CCOCC1)Nc1nc(-c2ccccc2)cs1	gsp agonist inconclusive
O=C(Nc1nc(=O)c2ccccc2s1)c1ccc(F)cc1	none
Cc1ccc(C2c3c(oc4ccccc4c3=O)C(=O)N2c2nnc(C)s2)cc1 (centres undefined)	none (no result: ASM inhibitor, gsp agonist, Integrin act MD, gsp antagonist)
Cc1ccc(Cl)c(OCCN2CCc3ccccc3C2)c1	none
COc1ccc(S(=O)(=O)N2CCC(C(=O)NCCC(=O)NCc3ccccc3OC)CC2)cc1	RXFP1 antagonist inconclusive, gsp antagonist 31.6µM
COc1ccc(NC(=O)c2c(C)oc3ccc(O)c(CN4CCN(Cc5ccccc5)CC4)c23)cc1Cl	RXFP1 antagonist inconclusive (no result: ASM inhibitor, gsp agonist, Integrin act MD, gsp antagonist)
